Lamin A splicing = qHTS Assay for Modulators of Lamin A Splicing; HeLa LMNA splicing GFP/RFP minigene ratio, 48 h; Potency, µM (top dose mostly 46.1 µM), inactives show top-dose ratio change, negative = inhibition, hits mostly inhibitors; hit rate 0.01% among 200,000; active = well fitted inhibition curve with a large enough effect in the signal ratio, with a control signal flat, not every such curve was filed as active; inconclusive = small, poorly fitted or top-dose-only effect, or effect the other way, or a change in a side signal; the % refers to the signal ratio; also: potency is read from the fitted curve at half-maximal effect
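S3 HeLa stable clones carrying a lamin A-EGFP splicing minigene plus DsRed2 were seeded at 600 cells/well in Opti-MEM with 2% FBS, pin-dosed and incubated 48 h at 37°C. Acumen cytometry (488 nm) gave the GFP/RFP total-intensity ratio.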
PNC inhibitor = High Content Assay for Compounds that inhibit the Assembly of the Perinucleolar Compartment | PC3M PTB-GFP, PNC prevalence imaging, 16 h; stronger effect = lower value | activity change (PNC), negative = inhibition, % at 10 µM | hit rate 3.1% among 140,000 | AID 2417, 2010;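 active = readout at or below -70, meaning at least 70% loss of cells showing the perinucleolar compartment, a nuclear body marking cancer cells; inconclusive = readout between -30 and a set limit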;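 also: plate controls were DMSO wells for no effect and camptothecin positive control wells for full effect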
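Read-out is percentage of cells bearing a perinucleolar compartment, from automated 20x imaging of fixed, Hoechst-stained PC3M PTB-GFP cells. Cells were seeded 4 h, then exposed 16 h to compound (23 nl of library stock) in duplicate plates.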
IMPase cell inh = qHTS Assay for Identifying the Cell-Membrane Permeable IMPase Inhibitors; inhibition (IP1 accumulation), % at 46.1 µM; Inositol monophosphatase 1 (Rattus norvegicus), P97697; CHO-M1 cells, IP1 accumulation, HTRF TR-FRET ratio; 120,000 tested, under 10 active; active = well fitted curve in the direction sought with a large enough effect in the signal ratio, not every such curve was filed as active; inconclusive = small, poorly fitted or top-dose-only effect, or a change in a side signal; inactive = no such curve, though single readings can be large or run the other way; the % refers to the signal ratio;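 also: cells stimulated with carbachol in lithium chloride buffer; plate controls were DMSO basal wells for no effect and reference inhibitor wells for full effect; higher means more IMPase inhibition seen as more IP1 and lower FRET ratio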
Target sequence (P97697 whole entry, looked up): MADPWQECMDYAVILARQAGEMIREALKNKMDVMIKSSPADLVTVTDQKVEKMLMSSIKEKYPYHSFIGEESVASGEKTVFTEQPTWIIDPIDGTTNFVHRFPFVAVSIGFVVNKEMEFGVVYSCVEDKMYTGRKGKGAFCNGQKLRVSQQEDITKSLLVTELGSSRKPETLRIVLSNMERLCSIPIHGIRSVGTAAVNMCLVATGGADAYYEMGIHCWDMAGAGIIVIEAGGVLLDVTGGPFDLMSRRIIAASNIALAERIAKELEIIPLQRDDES
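In this qHTS, compounds (final up to 46 uM) act on CHO-M1 cells that are then activated through the M1 receptor with carbachol, in pH 7.4 buffer containing 50 mM LiCl, for 30 min. IP1 accumulation is quantified by the IP-One immunoassay.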
HPGD inh = qHTS Assay for Inhibitors of HPGD (15-Hydroxyprostaglandin Dehydrogenase); hit rate 4.3% among 150,000; Potency, µM, for inactives: top-dose activity change, negative = inhibition, hits mostly inhibitors; purified HPGD, NADH fluorescence kinetic, PGE2 substrate; AID 894, 2007; also: potency is read from the fitted curve at half-maximal effect
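20 nM HPGD preincubated 15 min at room temperature with compound in 50 mM Tris-HCl pH 8, 0.01% Tween 20. Started with 1 mM NAD+ and 30 uM prostaglandin E2; NADH fluorescence (360/450 nm) read 5 times over 30-s intervals, last minus first.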
KinaseGlo FLuc = Counterscreen for Luciferase (Kinase-Glo TM) Inhibition; AID 1379, 2008; Kinase-Glo luciferase, ATP luminescence, 8 min; Potency, µM (doses to about 38.3 µM), without a hit: at the highest dose activity change, negative = inhibition, usual class: inhibitors; Luciferin 4-monooxygenase (Photuris pensylvanica), Q27757; hit rate 0.28% among 200,000; active = well fitted inhibition curve with a large enough effect; inconclusive = small, poorly fitted or top-dose-only effect; also: potency is read from the fitted curve at half-maximal effect; nearly all actives have a fitted effect of over 60% in size
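Kinase-Glo luciferase light output from ATP and luciferin was measured with 10 uM ATP, within the enzyme's linear range. Buffer: 50 mM imidazole pH 7.2, 50 mM KCl, 7 mM MgCl2, 0.01% Tween 20, 0.05% BSA; luminescence read after 8 min at ambient temperature.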
ALDH1A1 block = qHTS Assay for Inhibitors of Aldehyde Dehydrogenase 1 (ALDH1A1); AID 1030, 2008; Purified ALDH1A1, NADH fluorescence, propionaldehyde substrate; Aldehyde dehydrogenase 1A1 (Homo sapiens), P00352; Potency, µM (titrated, usually from 75.3 µM), for inactives: at the top dose activity, negative = inhibition, most hits filed as inhibitors; hit rate 7.3% among 220,000;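 also: potency is read from the fitted curve at half-maximal effect; plate controls were no enzyme wells and a reference inhibitor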
Target sequence (P00352 whole entry, looked up): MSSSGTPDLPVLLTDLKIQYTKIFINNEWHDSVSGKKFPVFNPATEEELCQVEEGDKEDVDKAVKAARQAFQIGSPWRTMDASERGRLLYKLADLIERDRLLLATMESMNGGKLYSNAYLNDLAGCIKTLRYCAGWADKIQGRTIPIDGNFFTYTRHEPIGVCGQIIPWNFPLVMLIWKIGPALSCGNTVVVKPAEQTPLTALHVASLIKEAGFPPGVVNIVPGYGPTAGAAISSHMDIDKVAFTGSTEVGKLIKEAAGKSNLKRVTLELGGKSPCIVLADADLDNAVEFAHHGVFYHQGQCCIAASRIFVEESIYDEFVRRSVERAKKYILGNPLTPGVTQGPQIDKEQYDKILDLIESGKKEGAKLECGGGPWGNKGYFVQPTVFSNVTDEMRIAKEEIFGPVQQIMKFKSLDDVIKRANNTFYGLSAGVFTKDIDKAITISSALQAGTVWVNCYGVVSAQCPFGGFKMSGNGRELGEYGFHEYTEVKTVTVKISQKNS
* = called active by the depositor; ? = inconclusive; · = not tested or not shown; [ ] = another dose, or the depositor's remark. Rows were chosen to be rich in hits. Some 10% of all compounds tested hit in one or more screens of this group. Unless noted, calls follow the shape of the dose curve; as a rule, active = well fitted inhibition curve with a large enough effect (not every such curve was filed as active); inconclusive = small, poorly fitted or top-dose-only effect, or another doubt; inactive = no such curve, though single readings can be large or run the other way. Unless noted, % is scaled to controls: 0 for no effect and ±100 for the full control effect.

SMILES	Lamin A splicing	PNC inhibitor	IMPase cell inh	HPGD inh	KinaseGlo FLuc	ALDH1A1 block
CCCCNC(=O)c1cnn2c(C)c(Cc3c(F)cccc3Cl)c(C)nc12	26%[46 µM]	·	·	·	·	·
CCSc1nc(-c2ccccc2)c(C#N)c(=O)[nH]1	-10%	29	?	28µM*	9%	?
O=C1c2ccccc2-c2nnc(-c3ccccc3)cc21	1%[0.0737 µM]	41	2	-4%	7.9µM*	-6%
Cc1ccc(OCc2n[nH]c(=S)n2N)cc1C	·	·	·	·	-8%	-14%
Cc1ccsc1C(=O)N/N=C/c1ccc2c(c1)OCO2	13%	77	·	?	2µM*	0%
O=C(Nc1ccccc1)c1[nH]ncc1[N+](=O)[O-]	-8%	9	-5	-19%	3%	0%
S=c1[nH]ncn1/N=C/c1cccc(Oc2ccccc2)c1	-3%	24	2	10µM*	2%	18µM*
CC/C(=N\NC(=O)CNC(=O)/C=C/c1ccco1)c1ccccc1	9%	10	9	-13%	1%	14µM*
CN(Cc1cccnc1)C(=O)CC1C(=O)NCCN1Cc1ccc(-c2ccccc2)cc1 (stereo not given)	·	·	·	·	-9%	16µM*
CC(C)N1CC=C2C(C#N)=C(N)C(C#N)(C#N)C(c3ccccc3)C2C1 (stereo not given)	6%	-107*	-1	?	-2%	?
O=C(Nc1ccccc1C(=O)OCc1cc(=O)n2c3c(sc2n1)CCCC3)c1ccc(F)cc1	11%[46 µM]	·	·	·	·	·
Cc1ccc(OC(C)C(=O)N2CCN(CCc3ccncc3)CC2)cc1C (stereo not given)	5%[46 µM]	·	·	·	·	·
CCn1ncc(Br)c1C(=O)Nc1nccs1	-12%	?	-3[1.84 µM]	25µM*	2%	-14%
Cc1cc(NS(=O)(=O)c2ccc(NC(=O)c3cc(-c4ccccc4Cl)nc4ccccc34)cc2)no1	12%	-17	·	-24%	0%	11%
Cc1cccc(CNS(=O)(=O)c2ccc(-c3coc(C)n3)cc2)c1	4%[46 µM]	·	·	·	·	·
C=CCN1CCc2c(cc(O)c(O)c2Cl)[C@H](c2ccccc2)C1	·	·	7	·	·	·
COC(=O)C(C(=O)OC)C(Cc1cc(F)cc(F)c1F)NC=O (stereo not given)	·	·	·	-6%	-1%	6%
COCCSc1ccccc1C(=O)NCCc1ccccc1	·	·	·	·	-2%	?
CCc1c(C)sc(NC(=O)Cn2nc(C)c([N+](=O)[O-])c2C)c1C(N)=O	10%[46 µM]	·	·	·	4%	7.1µM*
O=C(CNc1cc(S(=O)(=O)N2CCOCC2)ccc1N1CCCC1)N1CCc2ccccc21	·	·	·	·	-3%	25µM*
CCOc1ccc(-c2cc(CCCC(=O)N3CCN(c4ccc(OC)cc4)CC3)no2)cc1	?	26	9	-24%	0%	20µM*
CC(C)NC(=O)c1onc(CSc2ccc(F)cc2)c1C(=O)O	5%[0.0737 µM]	55	2	40µM*	3%	?
COc1ccc(NCC(=O)n2c(C)c(C)c3ccccc32)cc1OC	·	·	·	·	·	7.1µM*
CC12CCC(c3nnc(SCc4ccc(Cl)cc4)nc31)C2(C)C (stereo not given)	?	1	-6	-20%	4%	-5%
O=c1cc(Cl)c(-c2ccccc2)n[nH]1	-28%	25	-4	28µM*	-3%	0%
SMILES	Lamin A splicing	PNC inhibitor	IMPase cell inh	HPGD inh	KinaseGlo FLuc	ALDH1A1 block
CSc1ccccc1-c1nnc(-c2ccc(Cl)cc2Cl)o1	17%	?	2	?	-13%	?
Cc1ccc(SCc2cc(=O)[nH]c(/N=C(\N)Nc3ccc(C)c(C)c3)n2)cc1	2%	23	1	-14%	-3%	8.9µM*
COCCn1c(=O)c(-c2cc(F)cc(F)c2)nc2cnc(OC)nc21	·	·	·	?	0%	?
Cn1c(=O)c2c(nc(N3CCOCC3)n2Cc2cccc(Br)c2)n(C)c1=O	·	·	9	·	·	·
CN1/C(=C\C=C2/C(=O)Oc3ccccc3C2=O)C(C)(C)c2ccccc21	?	-91*	·	-12%	1%	-1%
COc1ccc(C(=S)N2CCOCC2)cc1OS(=O)(=O)c1ccccc1[N+](=O)[O-]	-16%	104	·	32µM*	-3%	11µM*
COc1ccc(N2CCN(C(=O)c3cn(C4CCCCC4)c(=O)c4c3c3ccccc3n4C)CC2)cc1	·	·	-1	·	·	·
CCOc1ccccc1NC(=O)c1ccc(F)c(S(=O)(=O)N2CCN(c3ccc(F)cc3)CC2)c1	-1%[46 µM]	·	·	·	·	·
CCn1c2ccccc2c2cc(NC(=O)c3cc(C)on3)ccc21	·	·	·	·	1%	5%
O=C(Nc1cc(C(F)(F)F)ccc1Cl)C(Sc1nnc(-c2cccs2)o1)c1ccccc1 (stereo not given)	?	91	-2	·	·	1µM*
N#Cc1c(Nc2ccccc2)sc(C(=O)c2ccccc2)c1N	-8%	29	3	-29%	5%	13µM*
COc1cc(OC)c(C2CC(=O)N3CN(c4ccc(C)cc4)CSC3=C2C#N)cc1OC (stereo not given)	2%	6	4	7.1µM*	1%	7.9µM*
CCC(Sc1nc2cc3c(cc2c(=O)n1CCCCCC(=O)NCc1ccc2c(c1)OCO2)OCO3)C(=O)NCCCOC (stereo not given)	-5%[46 µM]	·	·	·	·	·
CC(NS(=O)(=O)c1ccc(Br)cc1)C(=O)NCc1ccc2c(c1)OCO2 (stereo not given)	·	·	·	·	1%	-4%
CN(C(=O)c1ccccc1C(=O)OCC(=O)NCc1cccs1)C1CCCCC1	22%[46 µM]	·	·	·	-4%	-12%
O=C(CSc1nc2ccccc2c(=O)n1-c1ccc(F)cc1)Nc1ccc(N2CCOCC2)cc1	-12%	-29	-5	-1%	3%	-7%
CCCn1ccc2c(OCC(=O)Nc3ccc(C(F)(F)F)cc3)cccc2c1=O	12%[46 µM]	·	·	·	·	·
CCCc1nc2oc(C(=O)c3ccccc3)c(N)c2c2c1COC(C)(C)C2	6%	?	7	-16%	-3%	10µM*
O=C(CN1CCN(c2ccccn2)CC1)NC1CCCC1	-8%	22	11	-23%	3%	25µM*
O=C(CN1C(=O)c2ccccc2C1=O)Nc1cccc2cccnc12	3%	10	4	-6%	1%	-5%

Compound activity as filed in PubChem.
